According to PubChem BioAssay AID686971 (National Center for Advancing Translational Sciences (NCATS), 2013):
The campaign covered roughly 360,000 compounds. About 7,500 (2.1%) were called active. Not shown: some 8% with an inconclusive outcome. Calls follow the shape of the dose curve; as a rule, active = well fitted cell-killing curve with a large enough effect; inconclusive = small, poorly fitted or top-dose-only effect, or effect the other way, or another doubt; inactive = no such curve, though single readings can be large or run the other way. What follows is part of a selection rich in actives, with near analogues and random picks from the rest. A call without a number means that no potency is given here.

test: qHTS for induction of synthetic lethality in tumor cells producing 2HG: qHTS for the HT-1080-IDH1KD cell line; conditions: HT-1080 IDH1 knockdown viability, ATP luminescence, 48 h; series mostly up to 46.1 µM
Procedure, shortened: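 Knockdown cells (IDH1KD HT-1080) received compounds 2 h after plating at 750 cells/well and were kept 48 h at 37 °C in 5% FBS RPMI. A CellTiter-Glo luminescence read gave % activity for curve fitting.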
Potency is read from the fitted curve at half-maximal effect.

Row | SMILES | Potency
1 | CC1(c2cccc(Br)c2)NC(=O)N(CC(=O)NCCC2=CCCCC2)C1=O (centres undefined) | inactive
2 | Cc1ccc(C(=O)N2CCCc3ccccc32)c(Cl)c1 | inactive
3 | CC(C)(C)c1cc(C(=O)NN)n(Cc2ccc(Cl)cc2Cl)n1 | 14.6 µM (active)
4 | Cc1ccc(-c2nc(-c3ccncc3)no2)c(C)c1 | inactive
5 | COc1ccc(CNC(=O)CCN2C(=O)c3ccccc3C2=O)cc1 | inactive
6 | O=C(Nc1nnc(-c2ccco2)o1)c1ccc(S(=O)(=O)N2CCOCC2)cc1 | inactive
7 | O=C1c2ccccc2-c2ccccc2NC1O (centres undefined) | inactive
8 | Cc1c(C(=O)N/N=C/c2ccccc2)[nH]c2c([N+](=O)[O-])cccc12 | 0.517 µM (active)
9 | COc1ccc(Nc2cc(Sc3ccc(OC)cc3)ncn2)cc1 | inactive
10 | CCOC(=O)[C@]12CCCC=C1N(CCC1=CCCCC1)C(=O)[C@H](CC(=O)N1CCN(C(=O)c3ccco3)CC1)C2 | inactive
11 | CNC(=O)C1CN(C(=O)c2cccc(S(=O)(=O)N3CCc4ccccc43)c2)c2ccccc2O1 (centres undefined) | inactive
12 | CCCCCCn1c(SCC(=O)c2ccccc2)nc2c1c(=O)[nH]c(=O)n2C | inactive
13 | O=C(NN=Cc1ccccc1)c1ccccc1 | inactive
14 | O=[N+]([O-])c1ccc(C=NN=Cc2ccc([N+](=O)[O-])cc2)cc1 | inactive
15 | NCCCCC(C(=O)O)N(C(=O)OCc1ccccc1)C(=O)OCc1ccccc1 (centres undefined) | inactive
16 | COCCCNC(=O)c1cccc2c(-c3ccc(O)c(OC)c3)coc12 | inactive
17 | Cc1cc(-c2ccc(C)c(S(=O)(=O)NCCCN(Cc3ccccc3)C(C)C)c2)on1 | inactive
18 | COC(=O)c1ccc(NC(=O)Nc2ccc(C)cc2)cc1 | inactive
19 | Clc1ccc2nc(-c3ccccc3)nc(C(Cl)Cl)c2c1 | 7.31 µM (active)
20 | O=C(CNC(=O)c1cccs1)N/N=C/c1cccc(Br)c1 | inactive
21 | Cc1ccc(S(=O)(=O)N2CCN(c3ncnc4ccccc34)CC2)cc1 | inactive
22 | Cc1ccc(NC(=O)[C@H](Cc2ccccc2)NC(=O)CC[C@H]2O[C@@H](n3ccc(=O)[nH]c3=O)[C@H](O)[C@@H]2O)cc1C | inactive
23 | CCCCCCN1CCN(C2CN(Cc3cn(Cc4ccc(F)cc4)nn3)S(=O)(=O)C2)CC1 (centres undefined) | inactive
24 | COc1ccc(CC2c3cc(OC)c(OC)cc3CC[N+]2(C)CCC(=O)OCCCCCOC(=O)CC[N+]2(C)CCc3cc(OC)c(OC)cc3C2Cc2ccc(OC)c(OC)c2)cc1OC (centres undefined) | 20.6 µM (active)
25 | CN(c1ccccc1)S(=O)(=O)c1ccc(C(=O)NCc2cccnc2)cc1 | inactive

Row | SMILES | Potency
26 | CCNC(=O)c1ccc(OCC(=O)Nc2ccc(F)cc2)c(OC)c1 | inactive
27 | O=C(C[C@H]1CC[C@H]2[C@@H](COC[C@H](O)CN2C(=O)c2ccccn2)O1)N1CCN(c2ccccc2)CC1 | inactive
28 | Cc1cc(C)n(-c2nc(C(F)(F)F)nc3ccccc23)n1 | inactive
29 | COc1ccc(OC)c(Cc2cnc3nc(N)nc(N)c3c2C)c1 | 0.0103 µM (active)
30 | CCC(c1nc2ccccc2[nH]1)n1c(=O)c(-c2cccs2)nc2ccccc21 (centres undefined) | inactive
31 | CCc1nc2ccc(C(=O)NCCNC(C)=O)cn2c1N(CC)Cc1cccc(Br)c1 | inactive
32 | COc1ccc(C(=O)NCC2CCCO2)cc1S(=O)(=O)NCc1ccc(Cl)cc1 (centres undefined) | inactive
33 | C=CC(=O)OCCOCCOCCOCCOC(=O)C=C | 23.1 µM (active)
34 | Cc1cc(C(=O)OCC(=O)NCc2ccco2)c(C)n1-c1ccccc1 | 3.66 µM (active)
35 | O=C(c1ccc2c(=O)n(Cc3ccco3)c(=S)[nH]c2c1)N1CCCC1 | inactive
36 | CC(C)CC1C(=O)N(Cc2cn(CC3CCCCC3)nn2)CCS(=O)(=O)N1Cc1ccc(-c2ccc(Cl)cc2)cc1 (centres undefined) | inactive
37 | Cc1nccn1-c1ccc(NC(=O)[C@H]2O[C@@H](n3cnc4c(N)ncnc43)[C@H](O)[C@@H]2O)cc1 | inactive
38 | CCN(CC(=O)Nc1ccc(NC(C)=O)cc1)C(=O)C1CC(=O)N(c2ccc3c(c2)OCCO3)C1 (centres undefined) | inactive
39 | CSc1ncnc2c1ncn2CCCNCc1cccs1 | inactive
40 | O=C(Nc1ccc(Cl)cc1)c1csc([C@@H]2O[C@H](CO)[C@H](O)[C@H](O)[C@H]2O)n1 | inactive
41 | CCOC(=O)CSC1=C(C#N)C(c2sccc2C)CC(=O)N1 (centres undefined) | 1.41 µM (active)
42 | C=CCn1c(Cn2nnc3ccccc32)nnc1SCC(=O)N/N=C/c1cc(Br)cc(OC)c1O | inactive
43 | CCOC(=O)c1c(C(C#N)C#N)cc(C)nc1C | inactive
44 | CCOC(=O)N1CCN(C(=O)C[C@@H]2C[C@@]3(C(=O)OC)CCCCC=C3N(CCC3=CCCCC3)C2=O)CC1 | inactive
45 | Brc1ccc2nc(-c3ccccc3)c(Cc3ccccc3)n2c1 | inactive
46 | O=C1C(Sc2cccc(F)c2)=C[C@@]2(O)CC[C@@H](O)[C@]1(Sc1cccc(F)c1)[C@H]2O | inactive
47 | O=C(NNC(=O)C1CCC1)c1ccccc1 | inactive
48 | CC(=O)N1CCN(Cc2cc(=O)oc3cc(C)ccc23)CC1 | inactive
49 | O=C(Nc1ccc2c(c1)OCCO2)C1c2ccccc2OCC(=O)N1Cc1ccccn1 (centres undefined) | inactive
50 | CCc1nc2c(OCc3ccc(Cl)cc3Cl)cccn2c1N(C)C(=O)C(C)C | 16.4 µM (active)

Row | SMILES | Potency
51 | Cc1csc(SCC(=O)Nc2ccc(C)c(S(=O)(=O)N(C)C)c2)n1 | inactive
52 | OC[C@@H]1CN(C2CCCC2)C[C@H](n2cnc3c(NC4CCC4)ncnc32)O1 | inactive
53 | COc1ccc(C2=NN(c3ccccc3)C(c3cccs3)C2)cc1 (centres undefined) | inactive
54 | COc1ccc(C(=O)Nc2ccc(C3(C#N)CCCC3)cc2)cc1OC | inactive
55 | CC(C)(O)C1=C[N+](=O)CC=C1 | inactive
56 | CCOc1ccc(S(=O)(=O)NCCC(=O)NNC(=O)c2ccc(F)cc2)cc1 | inactive
57 | C/C(=N\NC(=O)Cc1ccc(Cl)cc1)c1ccccn1 | 2.51 µM (active)
58 | COc1ccc(C(C(=O)Nc2c(C)cccc2C)N2CCN(c3ccc(C)cc3)CC2)cc1 (centres undefined) | inactive
59 | Cn1cc(CN2CCC(C(O)CCc3ccccc3)CC2)c(-c2ccccc2F)n1 (centres undefined) | inactive
60 | CCOc1cccc(-n2nnnc2-c2ccc(OC)cc2)c1 | 4.61 µM (active)
61 | CSc1ccc(CN2CCC2(C)C(=O)Nc2ccc(C)c(O)c2)cc1 (centres undefined) | inactive
62 | CCCCCCCN=C(C)c1ccccc1O | inactive
63 | Oc1cc2c(cc1O)CN(C(=S)NCCc1ccc(Cl)cc1)CCC2 | 39.8 µM (active)
64 | Cc1oc2c(c1C(=O)N1CCOCC1)C(=O)c1ccccc1C2=O | 9.2 µM (active)
65 | COc1cc(OC)c(C(=O)NCc2ccc3c(c2)OCO3)cc1OC | inactive
66 | CCC(C(=O)OCC(=O)Nc1ccc(C(=O)Nc2ccc(OC)cc2)cc1)c1ccccc1 (centres undefined) | 25.9 µM (active)
67 | O=C(NCc1cccnc1)Nc1ccccc1F | inactive
68 | OC(c1ccc(F)cc1)c1ncc(-c2cccc(C(F)(F)F)c2)[nH]1 (centres undefined) | inactive
69 | COc1ccc(C(CNC(=O)c2ccc(OCc3cscn3)cc2)N2CCCC2)cc1 (centres undefined) | inactive
70 | CC1(C(=O)NS(=O)(=O)c2ccc3ccccc3c2)CCN1C(=O)C1(c2ccc(Cl)cc2)CCC1 (centres undefined) | inactive
71 | Cc1ccccc1NC(=O)NCC1CCN(Cc2cccc(Cl)c2)CC1 | inactive
72 | CCCCn1nnnc1C(c1cc2ccccc2o1)N(C)Cc1ccc(Cl)c(Cl)c1 (centres undefined) | inactive
73 | CC1(C(=O)NCc2ccccc2)CSCC(=O)N1CCCn1ccnc1 (centres undefined) | inactive
74 | O=C(N[C@H]1CC[C@H](CC(=O)N2CCCCC2)O[C@@H]1CO)c1cccc(F)c1 | inactive
75 | COc1cccc(/C=N/Nc2ccc(S(=O)(=O)Nc3ccccc3C(=O)O)cc2[N+](=O)[O-])c1O | inactive

Row | SMILES | Potency
76 | COc1ccc(Cn2c(=O)[nH]c3cc(C(=O)N4CCN(C(=O)c5ccco5)CC4)ccc3c2=O)cc1 | inactive
77 | OCCc1ccc(NCCc2ccco2)cc1 | inactive
78 | CCOc1ccccc1N1CCN(C(=O)COc2ccc3c(C)cc(=O)oc3c2)CC1 | inactive
79 | COCCNC(=O)C1CCCN(Cc2ccccc2Cl)CC1 (centres undefined) | inactive
80 | CC1(C(=O)O)CCN1C(=O)/C=C/c1ccccc1 (centres undefined) | inactive
81 | COC(=O)C(Cc1c[nH]c2ccccc12)NC(=O)CCNC(=O)c1ccco1 (centres undefined) | inactive
82 | COc1ccc(OC)c(C2C3=C(N=c4s/c(=C\c5cccc(O)c5)c(=O)n42)c2ccccc2CC3)c1 (centres undefined) | 20.6 µM (active)
83 | Oc1ccccc1C=NC1CCCCC1N=Cc1ccccc1O (centres undefined) | inactive
84 | CCc1ccccc1OCC(=O)Nc1nnc(C2CC2)s1 | inactive
85 | CC(=O)Nc1ccc(C=Cc2ccc([N+](=O)[O-])cc2)cc1 | inactive
86 | Cc1ccccc1Nc1nc(-c2cccnc2)cs1 | inactive
87 | Cc1c(CCO)c(=O)n(-c2ccccc2)n1S(=O)(=O)c1ccc(F)cc1 | inactive
88 | Clc1cccc(N=C2NN=C(c3ccc4c(c3)OCCO4)CS2)c1 | 7.94 µM (active)
89 | O=C(CCC(=O)Nc1ccccc1)N/N=C/c1ccccc1F | inactive
90 | O=C(Nc1ccc2c(c1)OCCO2)c1ccoc1 | inactive
91 | COc1ccc(NC(=O)NCc2ccc3c(c2)OCO3)c(OC)c1 | inactive
92 | O=C(NNC(=O)c1ccccc1O)c1ccccc1O | 9.2 µM (active)
93 | COc1ccc(NC(=O)c2sc(=O)n(Cc3ccc(S(=O)(=O)N(C)C)cc3)c2C)cc1 | inactive
94 | Cc1oc2c(F)c(F)c(F)c(F)c2c1S(=O)(=O)Nc1cccc(C(F)(F)F)c1 | 18.4 µM (active)
95 | O=C(NCc1nnnn1-c1ccc(Cl)cc1)c1ccc2c(c1)OCO2 | inactive
96 | Nc1ncnc2c1ncn2[C@@H]1O[C@H](C(=O)NCC(F)(F)F)[C@@H](O)[C@H]1O | inactive
97 | CCN(CC)CCn1c2ccc(Cl)cc2c2nc(C)sc21 | inactive
98 | COC(=O)Cc1ccc(OC2(C)CCN(Cc3ccc4c(c3)OCCO4)C2)cc1 (centres undefined) | inactive
99 | Cc1ccc([C@H]2N[C@]3(CCCN(CC4CCCCC4)C3=O)[C@H]3C(=O)N(Cc4ccccc4)C(=O)[C@@H]23)cc1 | inactive
